Results on five compounds are retold here after PubChem BioAssay (NCATS).

Usually viability stands for a read-out of living cells in per cent, often relative to untreated cells.

“And” between values parts separate entries of the source, which are not always exact repeats. Equal entries are not always repeated. Records with an inconclusive call do not appear. A number with no mark means an inactive call. The source made the active and inactive calls. Unless noted, calls follow the shape of the dose curve; as a rule, active = well fitted curve in the direction sought with a large enough effect; inconclusive = small, poorly fitted or top-dose-only effect, or another doubt; inactive = no such curve, though single readings can be large; an effect the other way counts as inactive or inconclusive.

Assay [1] deals with Cellular tumor antigen p53 (Homo sapiens) (UniProt P04637). The assay can be described thus: Primary qHTS for small molecule compounds that upregulate eGFP-tagged delta133p53alpha (in N-terminal) cells. (AID 2060322).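 Also: series mostly up to about 56 µM; 0% = DMSO vehicle and 100% = reference activator; nearly all actives have a fitted effect of over 75% in size.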 The conditions noted are these: NCI-H358 eGFP-delta133p53alpha fluorescence, 24 h; activation: hits give high values. In a few lines: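 NCI-H358 cells pre-induced 24 h with 10 ng/ml doxycycline to express N-terminal eGFP-delta133p53alpha, then dosed 24 h at 37C without doxycycline; fixed, Hoechst-stained, GFP intensity by laser scanning cytometry, normalized to DMSO (0%) and 57.5 uM 5-azacytidine (100%).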
Cellular tumor antigen p53 (Homo sapiens), sequence (P04637 whole entry, looked up): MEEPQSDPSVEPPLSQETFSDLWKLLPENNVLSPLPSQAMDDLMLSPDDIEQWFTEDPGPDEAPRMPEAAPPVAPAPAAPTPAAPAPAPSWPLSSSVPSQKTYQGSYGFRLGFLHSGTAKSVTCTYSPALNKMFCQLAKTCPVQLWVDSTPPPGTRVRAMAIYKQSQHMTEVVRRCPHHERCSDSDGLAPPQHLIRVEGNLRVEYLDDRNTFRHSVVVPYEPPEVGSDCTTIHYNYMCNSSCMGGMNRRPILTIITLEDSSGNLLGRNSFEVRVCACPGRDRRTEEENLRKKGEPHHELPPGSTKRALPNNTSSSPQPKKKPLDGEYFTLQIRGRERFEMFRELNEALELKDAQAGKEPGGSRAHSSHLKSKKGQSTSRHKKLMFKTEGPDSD
In general terms: In qHTS, concentration-response curves come from the screen itself.

Assay [2] has as its target Aldehyde dehydrogenase, mitochondrial (Homo sapiens) (UniProt P05091). The assay can be described thus: qHTS for Inhibitors of the Aldehyde Dehydrogenase Family (ALDH2) Confirmatory screens (AID 2061303; active = well fitted inhibition curve with a large enough effect; title and protocol of this record describe different tests; also: % is scaled to controls: 0 for no effect and ±100 for the full control effect; nearly all actives have a fitted effect of over 45% in size).
A short description of assay [3]: qHTS for Inhibitors of the Aldehyde Dehydrogenase Family (ALDH1A2, ALDH1A3, ALDH2, ALDH3A1) (AID 2061307). Also: % is scaled to controls: 0 for no effect and ±100 for the full control effect; nearly all actives have a fitted effect of over 50% in size.
In assay [4] the target is Aldehyde dehydrogenase, mitochondrial (Homo sapiens) (UniProt P05091). The experiment in a line: qHTS for Inhibitors of the Aldehyde Dehydrogenase Family (ALDH2) Primary screen (AID 2061308).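 Also: plate controls were vehicle for no effect and reference inhibitor for full effect; nearly all actives have a fitted effect of over 55% in size.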
The target in assay [5] is Retinal dehydrogenase 2 (Homo sapiens) (UniProt O94788). The experiment in a line: qHTS for Inhibitors of the Aldehyde Dehydrogenase Family (ALDH1A2) Confirmation screens (AID 2061314). Also: nearly all actives have a fitted effect of over 65% in size.
The target of assay [6] is Retinaldehyde dehydrogenase 3 (Homo sapiens) (UniProt P47895). The assay can be described thus: qHTS for Inhibitors of the Aldehyde Dehydrogenase Family (ALDH1A3) Primary screen (AID 2061315).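 Also: plate controls were DMSO vehicle for no effect and reference inhibitor for full effect.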
The target is the same in assay [7]. The experiment in a line: qHTS for Inhibitors of the Aldehyde Dehydrogenase Family (ALDH1A3) Confirmatory screens (AID 2061311). Also: nearly all actives have a fitted effect of over 60% in size. Also: potency is read from the fitted curve at half-maximal effect.
Assay [8] has the same target. The experiment in a line: qHTS for Inhibitors of the Aldehyde Dehydrogenase Family (ALDH1A3) Validation screen (AID 2061312). Also: % is scaled to controls: 0 for no effect and ±100 for the full control effect; nearly all actives have a fitted effect of over 45% in size.
The target in assay [9] is Aldehyde dehydrogenase 1A1 (Homo sapiens) (UniProt P00352). The experiment in a line: qHTS for Inhibitors of the Aldehyde Dehydrogenase Family (ALDH1A1) Confirmatory screens (AID 2061316). Also: % is scaled to controls: 0 for no effect and ±100 for the full control effect; nearly all actives have a fitted effect of over 65% in size.
Assay [10] in a line: BET inhibitor-based combinations targeting novel dependencies in MECOM-rearranged (r) AML: SET-2 cell line (AID 2202231).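 Also: plate controls were DMSO treated cells for no effect and wells without cells for full effect; nearly all actives have a fitted effect of over 35% in size.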 The conditions noted are these: SET-2 AML cells viability, CellTiter-Glo luminescence, 48 h; viability: hits give low values, series mostly up to about 46 µM. In a few lines: (§1)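 Readout: CellTiter-Glo luminescence. Exposure: 48 h, 11 concentrations, 500 cells/well. Metric: AUC and within-line Z-AUC after DMSO/empty-well normalization.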
On the technique in general: Cellular ATP, detected with luciferase, serves as a proxy for viable cell number.

Assay [11] is described as follows: BET inhibitor-based combinations targeting novel dependencies in MECOM-rearranged (r) AML: OCI-AML3 cell line (AID 2202232).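 Also: series mostly up to about 46 µM; plate controls were DMSO vehicle wells for no effect and wells without cells for full effect; nearly all actives have a fitted effect of over 35% in size.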 The following applies: Potency: OCI-AML3 viability. In a few lines: as §1
Assay [12] is described as follows: BET inhibitor-based combinations targeting novel dependencies in MECOM-rearranged (r) AML: HNT-34 cell line (AID 2202234).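 Also: plate controls were vehicle wells for no effect and cell-free wells for full effect; nearly all actives have a fitted effect of over 35% in size.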 In a few lines:
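Seeding density was 500 cells/well, and drug exposure lasted 48 hr under standard culture conditions. Read-out used CellTiter-Glo reagent with a 15 min room-temperature incubation before luminescence measurement; AUC and Z-AUC summarize the normalized responses.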

A short description of assay [13]: BET inhibitor-based combinations targeting novel dependencies in MECOM-rearranged (r) AML: AML-191 cell line (AID 2202236;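 also: plate controls were vehicle wells for no effect and wells without cells for full effect; nearly all actives have a fitted effect of over 35% in size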). An outline of the steps: as §1

In the case of `COc1cc(/C=C/C(=O)OC[C@H]2O[C@@H](OC3OC=C(C(=O)O)C4C(O)CC(C)(O)C34)[C@H](O)[C@@H](O)[C@@H]2O)cc(OC)c1O` (some centres undefined), the activation in [1] was -12.2%. The Potency entry in assay [2], in assay [3], in [4] and in [5] was “inactive” in each case.

With `O=C1Nc2ccccc2-c2nc3ccccc3c(=O)n2-c2c(O)cccc21`, in [1], the activation is 23.2%. For the same compound, the Potency entry in [2], in assay [3], in assay [4] and in [6] was “inactive” each time.

For `CC1(C)SCCN(S(=O)(=O)c2ccc(Oc3ccncc3)cc2)[C@H]1C(=O)NO`, the activation in [1] is 20.3%. Moreover, the Potency result in assay [2], in assay [3], in [4] and in assay [5] was “inactive” in each case.

For `COC(=O)N1CCN(Cc2cccc(NC(=O)Nc3ccc(C)nc3)c2F)CC1`, the activation in assay [1] is 4.35% and -6.68%. The Potency result in assay [2], in assay [4], in [7], in assay [8], in assay [5] and in assay [6] was “inactive” each time. In addition, the Potency result in assay [9], in assay [11], in [12] and in assay [13] was “inactive” in each case. In assay [10], the viability was 104%.

For the compound `Cc1ccccc1C#Cc1ccc(CCC(=O)O)cc1`, in assay [1], the activation was 4.3%. In addition, the Potency entry in assay [2], in assay [4], in assay [8], in assay [5] and in assay [9] was “inactive” each time. Moreover, in [7], the Potency is 10.1 µM (active).
